Laboratory results: PubChem BioAssay
Entries with a potency or affinity are not part of this list. Records with an inconclusive call do not appear. The source made the active and inactive calls. Unless noted, how the calls were made is not given here.

Columns and labels:
[1] = cytotoxicity in PAX8-dependent RMG-1 cells, dose response, cell-based, cherry-pick (AID 687029;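 active means signal drop whose fitted half-maximal concentration is at most twice the top valid dose, in every test run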;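 further: cells exposed to compound for 96 hours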); conditions: RMG-1 viability, CellTiterGlo ATP luminescence, 96 h; series mostly up to 35 µM
[2] = cytotoxicity in IOSE-T80 ovarian epithelial cells, dose response, selectivity assay for PAX8 inhibitor project, cell-based, cherry-pick (AID 687032;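 active means fitted half-maximal concentration for viability loss no higher than twice the top valid dose, in every repeat run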;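 further: cells exposed to compound for 96 h before reading; 0% = neutral control wells and -100% = 2 µM mitoxantrone kill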); conditions: CellTiterGlo ATP luminescence, 96 h; series mostly up to 35 µM
[3] = inhibitors of CMV-promoter luciferase reporter, dose response, counter-screen for Pax8 inhibitor project, cell-based, HEK293, luminescence, dry powder (AID 743020;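 active means signal-lowering compounds whose fitted half-maximal concentration is at or below twice the top tested dose in every run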;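 further: HEK293 cells stably expressing the CMV luciferase reporter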); conditions: SteadyGlo luminescence, 24 h; series mostly up to 35 µM
[4] = non-specific cell cytotoxicity, dose response, cytotoxicity control for PAX8 inhibitor project, plate reader, dry powder samples (AID 743021); conditions: cell line, non-specific cytotoxicity counter-screen; series mostly up to 35 µM
[5] = IGROV1 ovarian cancer cell cytotoxicity, dose response, PAX8 inhibitor project, plate reader, dry powder samples (AID 743043); conditions: series mostly up to 35 µM;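 further: more negative means fewer viable cells or more cytotoxicity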
[6] = IOSE-T80 ovarian epithelial cell cytotoxicity, dose response, cytotoxicity control for PAX8 inhibitor project, plate reader, dry powder samples (AID 743045); conditions: IOSE-T80 ovarian epithelial cells; series mostly up to 35 µM;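 further: 0% = neutral control median and -100% = positive control median; more negative values mean more cell killing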
[7] = cytotoxicity in OVCAR8 ovarian cancer cells, dose response, PAX8 project, cell-based, plate reader, dry powder samples (AID 743197); conditions: series mostly up to 35 µM
[8] = NIH:OVCAR-3 ovarian cancer cell cytotoxicity, dose response, PAX8 inhibitor project, plate reader, dry powder samples (AID 743044); conditions: NIH:OVCAR-3 ovarian cancer cell viability; max activity: at 35 µM, stronger effect = lower value unless noted; series mostly up to 50 µM
[9] = A2780 ovarian cancer cell cytotoxicity, dose response, cytotoxicity control, plate reader, dry powder samples (AID 743046); conditions: series mostly up to 35 µM;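 further: 0% = neutral control wells and -100% = cytotoxic reference compound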

Measured: max activity

C[C@@H]1CN([C@H](C)CO)C(=O)c2cc(NS(=O)(=O)c3ccc(Cl)cc3)ccc2O[C@@H](C)CCCCO[C@@H]1CN(C)Cc1ccc(Cl)c(Cl)c1
not listed: [8] | [9]
inactive: all other assays above

CC(C)(C)S(=O)N1Cc2cc(C(=O)NCCCN3CCOCC3)nc(-c3cccc(C#CCC4CCCC4)c3)c2[C@@H]1CCO (some centres undefined)
not listed: [8] | [9]
inactive: all other assays above

C[C@@H]1CN([C@H](C)CO)C(=O)c2cc(NS(=O)(=O)c3ccc(Cl)cc3)ccc2O[C@@H](C)CCCCO[C@H]1CN(C)S(=O)(=O)c1ccc(F)cc1
inactive: [1] | [2] | [3] | [4] | [8] 26.2% [at 1 µM, stronger effect = lower value] | [6]

C[C@@H]1CCCCO[C@@H](CN(C)S(=O)(=O)c2ccc(Cl)cc2)[C@H](C)CN([C@@H](C)CO)C(=O)c2cc(N(C)C)ccc2O1
not listed: [8]
inactive: all other assays above

C[C@@H]1CCCCO[C@H](CN(C)Cc2ccc(C(F)(F)F)cc2)[C@H](C)CN([C@@H](C)CO)C(=O)c2cc(NC(=O)c3ccccc3)ccc2O1
not listed: [6] | [7] | [8]
inactive: all other assays above

C[C@H](CO)N1C[C@H](C)[C@H](CN(C)Cc2ccc(Cl)c(Cl)c2)OCCCC[C@H](C)Oc2ccc(NS(=O)(=O)c3ccc(F)cc3)cc2C1=O
not listed: [8]
inactive: all other assays above

Cc1cccc(S(=O)(=O)N2CC[C@@H]3[C@H](CO)N(C)c4ccc(-c5ccc(C#N)cc5)cc4[C@@H]32)c1
not listed: [8]
inactive: all other assays above

Cc1ccc(S(=O)(=O)Nc2ccc3c(c2)C(=O)N([C@H](C)CO)C[C@@H](C)[C@@H](CN(C)Cc2ccc4c(c2)OCO4)OCCCC[C@@H](C)O3)cc1
not listed: [8] | [9]
inactive: all other assays above

C[C@H](CO)N1C[C@H](C)[C@@H](CN(C)Cc2ccc(C(F)(F)F)cc2)OCCCC[C@H](C)Oc2ccc(NC(=O)Cc3ccccc3)cc2C1=O
not listed: [8]
inactive: all other assays above

CC(C)NC(=O)N(C)C[C@H]1OCCCC[C@H](C)Oc2ccc(NC(=O)Nc3ccc(C(F)(F)F)cc3)cc2C(=O)N([C@H](C)CO)C[C@@H]1C
not listed: [8]
inactive: all other assays above

C[C@@H]1CN([C@H](C)CO)C(=O)c2cc(NS(=O)(=O)c3cccs3)ccc2O[C@@H](C)CCCCO[C@H]1CN(C)Cc1ccc(Cl)c(Cl)c1
not listed: [8]
inactive: all other assays above

C[C@@H]1CN([C@H](C)CO)C(=O)c2cccc(NC(=O)Nc3cccc4ccccc34)c2O[C@H]1CN(C)C(=O)Nc1ccc(C(F)(F)F)cc1
not listed: [8]
inactive: all other assays above

O=C(C[C@@H]1CC[C@@H]2[C@H](COC[C@@H](O)CN2S(=O)(=O)c2cccc(Cl)c2)O1)Nc1ccc(-c2ccccc2)cc1
not listed: [8]
inactive: all other assays above

O=C(C[C@@H]1C[C@H]2c3cc(NC(=O)Nc4ccc(C(F)(F)F)cc4)ccc3O[C@H]2[C@H](CO)O1)NCc1ccc(Cl)cc1
not listed: [8]
inactive: all other assays above

COc1ccccc1S(=O)(=O)N1CC[C@H]2[C@@H](CO)N(C)c3ccc(-c4ccc(C#N)cc4)cc3[C@H]21
not listed: [8] | [9]
inactive: all other assays above

C[C@@H]1CN([C@@H](C)CO)C(=O)Cc2cc(NC(=O)Nc3ccc(C(F)(F)F)cc3)ccc2O[C@H]1CN(C)C(=O)NC1CCCCC1
not listed: [8]
inactive: all other assays above

O=C(C[C@@H]1C[C@@H]2c3cc(NC(=O)Cc4ccncc4)ccc3O[C@@H]2[C@H](CO)O1)NCc1ccc(-c2ccccc2)cc1
not listed: [8]
inactive: all other assays above

COc1ccc(S(=O)(=O)Nc2ccc3c(c2)C(=O)N([C@@H](C)CO)C[C@@H](C)[C@@H](CN(C)Cc2ccc(C(F)(F)F)cc2)OCCCC[C@@H](C)O3)cc1
not listed: [6] | [7] | [8]
inactive: all other assays above

O=S(=O)(c1ccccc1F)N1CC[C@H]2[C@H](CO)Nc3ccc(C4=CCCCC4)cc3[C@H]21
not listed: [6] | [7] | [8]
inactive: all other assays above

C[C@@H]1CCCCO[C@H](CN(C)Cc2ccc(C(=O)Nc3ccccc3N)cc2)[C@@H](C)CN([C@@H](C)CO)C(=O)c2cc(NS(=O)(=O)c3ccc(Cl)cc3)ccc2O1
not listed: [6] | [7] | [8]
inactive: all other assays above

C[C@H]1CN([C@@H](C)CO)C(=O)Cc2cc(NC(=O)Nc3ccc(F)cc3)ccc2O[C@H]1CN(C)Cc1ccc(Cl)c(Cl)c1
not listed: [8]
inactive: all other assays above

O=C(Nc1ccc(F)cc1)N[C@H]1CC[C@H](CCNC(=O)c2cc(Cl)cc(Cl)c2)O[C@H]1CO
not listed: [8]
inactive: all other assays above

Cc1cccc(S(=O)(=O)N2CC[C@@H]3[C@H]2c2cc(C4=CCCCC4)ccc2N[C@@H]3CO)c1
inactive: [1] | [2] | [3] | [4] | [8] 9.72% [at 4.2 µM, stronger effect = lower value] | [6]

COc1ccc(-c2ccc3c(c2)[C@H]2[C@H](CCN2S(=O)(=O)c2ccc(OC)cc2)[C@@H](CO)N3C)cc1
not listed: [6] | [7] | [8]
inactive: all other assays above

C[C@H]1CN([C@@H](C)CO)C(=O)c2c(c3ccccc3n2C)-c2ccccc2CO[C@@H]1CN(C)S(=O)(=O)c1ccsc1
not listed: [8] | [9]
inactive: all other assays above

C[C@@H]1CN([C@H](C)CO)C(=O)c2cc(NC(=O)Nc3ccc(F)cc3)ccc2O[C@@H](C)CCCCO[C@H]1CN(C)C(=O)NC1CCCCC1
not listed: [8]
inactive: all other assays above

C[C@@H]1CN([C@H](C)CO)S(=O)(=O)c2ccc(C#Cc3ccc(F)cc3)cc2O[C@H]1CN(C)C(=O)NC1CCCCC1
not listed: [8]
inactive: all other assays above

COc1cccc(-c2ccc3c(c2)[C@H]2[C@H](CCN2C(=O)NC2CCCCC2)[C@@H](CO)N3C)c1
not listed: [8] | [9]
inactive: all other assays above

COc1ccccc1-c1ccc2c(c1)[C@@H]1[C@@H](CCN1S(=O)(=O)c1ccccc1F)[C@H](CO)N2
not listed: [8]
inactive: all other assays above

C[C@H]1CCCCO[C@@H](CN(C)Cc2ccc3c(c2)OCO3)[C@@H](C)CN([C@@H](C)CO)C(=O)c2cc(NC(=O)Nc3ccc(F)cc3)ccc2O1
not listed: [8]
inactive: all other assays above

C[C@@H]1CN([C@@H](C)CO)C(=O)c2cc(NC(=O)Nc3ccc(C(F)(F)F)cc3)ccc2O[C@@H](C)CCCCO[C@@H]1CN(C)Cc1ccncc1
inactive: [1] | [2] | [3] | [4] | [8] 59.3% [at 2.1 µM, stronger effect = lower value] | [6] | [9] | [7]

COc1ccc(CN(C)C[C@H]2OCCCC[C@H](C)Oc3ccc(NC(=O)Nc4ccc(C(F)(F)F)cc4)cc3C(=O)N([C@@H](C)CO)C[C@@H]2C)cc1
inactive: [1] | [2] | [3] | [4] | [8] -11.3% | [6] | [9]

C[C@@H]1CCCCO[C@@H](CN(C)C(=O)Nc2ccc(F)cc2)[C@H](C)CN([C@H](C)CO)C(=O)c2cc(NS(=O)(=O)c3ccc(Cl)cc3)ccc2O1
inactive: [1] | [2] | [3] | [4] | [8] 17.7% | [6] | [9]

C[C@@H]1CN([C@@H](C)CO)C(=O)c2cc(NC(=O)Cc3ccccc3)ccc2O[C@@H](C)CCCCO[C@H]1CN(C)Cc1ccc(C(F)(F)F)cc1
inactive: [1] | [2] | [3] | [4] | [8] -16.1% | [6] | [9]
